The chains are these.
T1: UNK ZnF1-6 (called full-length) (human, UniProt Q9C0B0 30-357)
T1 sequence: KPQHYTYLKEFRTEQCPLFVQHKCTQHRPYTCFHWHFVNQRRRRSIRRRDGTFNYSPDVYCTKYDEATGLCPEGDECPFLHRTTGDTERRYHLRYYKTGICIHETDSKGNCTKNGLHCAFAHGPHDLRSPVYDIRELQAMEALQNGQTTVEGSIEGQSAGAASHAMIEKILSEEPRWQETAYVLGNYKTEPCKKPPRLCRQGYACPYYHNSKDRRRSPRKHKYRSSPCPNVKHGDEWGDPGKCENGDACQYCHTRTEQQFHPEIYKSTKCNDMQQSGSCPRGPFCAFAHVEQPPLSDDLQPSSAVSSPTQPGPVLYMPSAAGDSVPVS

B1: chr17:32711987:32712195:-|CDS|ENSG00000176658|control|control|control (ssRNA)
RNA: GGGAGUUCUACAGUCCGACGAUCUCCUUCAGACAAAGAGGCUGUCAAGAAACUAAUUGAACGGUGUGGUUUUCAGGAUGAUGUAGCUUAUGGGAAGACCAAAAUUUUCAUUCGAACACCCCGAACAUUGUUUACCUUGGAAGACAACAGAGGAUUGAGCAUCA
B2: chr12:293013:293114:-|CDS|ENSG00000073614|unk|FALSE|bound_elsewhere (ssRNA)
RNA: GGGAGUUCUACAGUCCGACGAUCACUAAAAGUGAAAGGAAAGGACUCUUCAGAGAAGAAACGGAAACGGAAGCUAGAAAAGGUAGAGCAACUUUUUGGAGAAGGAAAACAGAAGUCCAAGGAGUUAAAGAAAAUGGACAAACCCAACAGAGGAUUGAGCAUCA
B3: chr1:228098150:228098251:+|3pUTR|ENSG00000143761|msi1_unk|total|mutant (ssRNA)
RNA: GGGAGUUCUACAGUCCGACGAUCGCACCGUGCUGUAAAUGUGGCAGACGCAGCCUGCGGCCAGGCUUUUUAUUUAAUGUAAACCGUUUUUGUUUCCAAUGAGGCAGUUUCUGGUACUCCUAUGCAAUAUUACUCAGCUUUUUUCAACAGAGGAUUGAGCAUCA
B4: chr7:50445662:50445763:-|CDS|ENSG00000132436|msi1|FALSE|unique (ssRNA)
RNA: GGGAGUUCUACAGUCCGACGAUCGUUAUCUCAACGGGGAGAUGGUGAGCAUGAAUCUUCUAGAAGGAUAAAAACAGAAUUUUUAGUUCAAUUAGAUGGAGCAACAACAUCUUCUGAAGAUCGUAUCCUAGUGGUGGGAGCAACCAACAGAGGAUUGAGCAUCA
B5: chr12:123662440:123662541:+|3pUTR|ENSG00000111358|unk|FALSE|unique (ssRNA)
RNA: GGGAGUUCUACAGUCCGACGAUCAAUGGAAAUCACAAUUUUAAGUCUAGGAAAUAAAGUAUUAUAUAUACUUUCAAACAAGCUAGCAAGGCUUUUAUUAUUACUUUUUUAUUUGAAAUAUCUUAUAUAUUUGGUUAGUUCUGUCAACAGAGGAUUGAGCAUCA
B6: ENSG00000120802:stop:overlap|stop_codon|ENSG00000120802|stop_codon|NA|stop_codon (ssRNA)
RNA: GGGAGUUCUACAGUCCGACGAUCGUGGAACAUUAUUUGGAGGAGAAGUAUGCAAAGUAAUUAAAAAGCGUGGAAAUAAACACUAGUAAAAUUAAGGACAAAAAGACAUCUAUCUUAUCUUUCAGGUACUUUAUGCCAACAUUUCAACAGAGGAUUGAGCAUCA
B7: chr17:81921741:81921842:-|3pUTR|ENSG00000197063|msi1|FALSE|unique (ssRNA)
RNA: GGGAGUUCUACAGUCCGACGAUCAAUUAUAUGUUUAAAAGUUAAAGAAAAAAGAGCUGCAGAGUAUUUAUAAAACUGUCUUUUAGAAAAAAAACAAGCAAGAAGACCAUUUGACCAUAUGAAUGGAAAAGGGAAGAAAGUAUACAACAGAGGAUUGAGCAUCA
B8: chr4:150265445:150265561:-|3pUTR|ENSG00000198589|unk|FALSE|bound_elsewhere (ssRNA)
RNA: GGGAGUUCUACAGUCCGACGAUCGGAUUAGCAAAGCAGAAAACUGGCUGCUGGGUUCUGUAGUUUUAAAAAAUCUAUAUUUUUAGUCAUAAUGAGAAGUCUAUUUUCACCAAUUAUGGAAACAUACAGUGGAGCAAGUAAACCCAACAGAGGAUUGAGCAUCA
B9: chr4:150265445:150265561:-|3pUTR|ENSG00000198589|unk|total|mutant (ssRNA)
RNA: B8 RNA with U28C, A29C, U60C, A61C, U83C, A84C
B10: chr6:119178661:119178762:-|3pUTR|ENSG00000111885|msi1|FALSE|unique (ssRNA)
RNA: GGGAGUUCUACAGUCCGACGAUCGAAAGAAGCUUUGCCAAUUUUACUUAUUCGUGAUCAAUCAAGGAAAAUCUAAUAAAUUUUAGGCCAAAUAAGAAUAUAGCAUAUUUAGUAUGGUUAUAGUCAACACAGAGAUCACAACUUCAACAGAGGAUUGAGCAUCA
B11: chr9:122240152:122240253:-|3pUTR|ENSG00000119446|msi1|FALSE|unique (ssRNA)
RNA: GGGAGUUCUACAGUCCGACGAUCCUUCUUGGAGUAUAGAAUUCACCAUUUUAUCCGUAAGUCUUCAAAGGAUUAUGGUGGACUAGAACUUACAUAGUGCAAAAUAGUCUUCUAUUUUUAAUAGGAACUUAGAAAAAACUUAGACAACAGAGGAUUGAGCAUCA
B12: chr21:43695798:43695899:+|3pUTR|ENSG00000160208|msi1|FALSE|unique (ssRNA)
RNA: GGGAGUUCUACAGUCCGACGAUCACAAUAUUUUGUAAAAUGAUGCUUCCCCCUUCUCCAUGGUCUAGUCAAUUUUGUACAAUUAGGUAUCUGACUUUACAAGUUUGUUAUCCUUUCUAAUUUUUACUGAACUGAAAGCACAAACAACAGAGGAUUGAGCAUCA
B13: ENSG00000198589:be:win_8701|3pUTR|ENSG00000198589|bound_else_gene|NA|bound_elsewhere_windowed (ssRNA)
RNA: GGGAGUUCUACAGUCCGACGAUCUGUAGUCUUUGCUUGACUUUUUUGGGGGGGAUUAGCAAAGCAGAAAACUGGCUGCUGGGUUCUGUAGUUUUAAAAAAUCUAUAUUUUUAGUCAUAAUGAGAAGUCUAUUUUCACCAAUUACAACAGAGGAUUGAGCAUCA
B14: chr8:74853834:74853946:+|3pUTR|ENSG00000137558|unk|FALSE|unique (ssRNA)
RNA: GGGAGUUCUACAGUCCGACGAUCAAGUGCUUUUUUUUUUCUGAAUUAAUUAGGUAUUGGUAAAAUAUAUUUUUAAAUUUAGUUAGCUUUAUAAACACAAUUAGAAUUACAAUUAAUUAACAGAGGUAUAAUUGUCUCACUUUCCAACAGAGGAUUGAGCAUCA
B15: chr3:121431430:121432303:-|three_prime_utr|ENSG00000051341|control|control|control (ssRNA)
RNA: GGGAGUUCUACAGUCCGACGAUCUGGAAAGAACAGAGAUUACCCUUUCACCUACCUCAGCAAAACAAACUUUCAAGUCUUGAUAGACUUAGCCUAGUAAUUUUAUAGUGAGAGUUUCAAACUAUAUAUCAGUGUCUAUAGCAUCAACAGAGGAUUGAGCAUCA
B16: chr11:22846921:22847509:-|three_prime_utr|ENSG00000255359|control|control|control (ssRNA)
RNA: GGGAGUUCUACAGUCCGACGAUCCUCCACCAUUUCGGAAAAAUAAACACAGUGCAAGUAUUUAAUAUCCAAGCUACAGGCUCUAGAAUUUUAUUAAAUGCCAUCUCUCACUACCAUAUUUUUCUUUCCUGUGGUAAACUUGAACAACAGAGGAUUGAGCAUCA

Substitutions are numbered along the chain they refer to. In all, about 5,800 sequences were measured (“enrichment r”: median about 0.68, highest 2% from about 11 on). What follows is part of a selection rich in the highest values, with near analogues and random picks from the rest.

The target in this assay is T1, UNK ZnF1-6 (called full-length). Kind of assay: nsRBNS (natural sequence RNA bind-n-seq); RBNS binding buffer (assumed for nsRBNS): 25 mM Tris pH 7.5, 150 mM KCl, 3 mM MgCl2, 0.01% Triton X-100, 500 ug/ml BSA, 20 U/ml SUPERase-In, 4 C; UNK is unkempt and MSI1 is Musashi-1; names of the RNAs are library labels; protein concentration not given here; high values mean tight binding.
In turn, B1 came in with a binding signal of 0.434 enrichment R.

B2: the binding signal was determined as 0.672 enrichment R.

In the case of B3, the binding signal came out at 0.896 enrichment R.

Consider B4, for which the binding signal was found to be 0.853 enrichment R.

The molecule B5 came in with a binding signal of 12.5 enrichment R.

With B6, the binding signal was 1.07 enrichment R.

Regarding B7, the binding signal was found to be 2.78 enrichment R.

Turning to B8, the binding signal is 2.4 enrichment R.

Molecule B9 returned a binding signal of 0.438 enrichment R.

B10: the binding signal was 2.15 enrichment R.

B11: the binding signal turned out to be 41.4 enrichment R.

With B12, the binding signal was determined as 1.9 enrichment R.

B13: the binding signal is 29 enrichment R.

On to B14, for which the binding signal came to 171 enrichment R.

In turn, B15 showed a binding signal of 8.5 enrichment R.

In the case of B16, the binding signal turned out to be 0.713 enrichment R.

The values are drawn from publication PMC12136788.
